Measurements published in PubChem BioAssay AID1159580 (chemical genetic matrix, 2015).
Several values for one entry are separate records, joined by “and”; a condition that tells them apart may be missing. Equal entries are not always repeated. The whole screen tested about 5,500 compounds, of which about 2,000 (36%) were called active. Inconclusive results (about 18%) are left out. Rule as the data show it: active = normalized growth mostly below about 0.91 (no sharp cut-off); inconclusive = no clear call, values can overlap the other calls; inactive = mostly above about 0.92. The list shows a part of the results.

Test: chemical genetic growth profiling, strain panel (AID 1159580);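 also: tested at 20 µM; growth read once vehicle control cultures reached saturation at 30 °C; 1 = growth at the plate median or of vehicle wells; lower values mean less growth of the strain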
Details: S. cerevisiae deletion strains, growth OD

Measured: normalized growth

CCCC(C)(COC(N)=O)COC(=O)NC(C)C (stereo unspecified)
inactive: locus YAL021C, strain ccr4, active compounds read low 1 | locus YAL026C, strain drs2, active compounds read low 0.99 | locus YAL030W, strain snc1, active compounds read low 0.98 | locus YAL040C, strain CLN3, active compounds read low 0.989 | locus YBL061C, strain skt5, active compounds read low 1 | locus YBR009C, strain hhf1, active compounds read low 0.983 | locus YBR021W, strain FUR4, active compounds read low 0.991 | locus YBR023C, strain chs3, active compounds read low 1.01 | locus YBR171W, strain sec66, active compounds read low 1 | locus YBR229C, strain ROT2, active compounds read low 0.954 | locus YBR231C, strain swc5, active compounds read low 1.01 | locus YBR279W, strain paf1, active compounds read low 1 | locus YCL011C, strain gbp2, active compounds read low 0.996 | locus YCL016C, strain dcc1, active compounds read low 0.985 | locus YCL029C, strain bik1, active compounds read low 0.977 | locus YCL061C, strain MRC1, active compounds read low 1 | locus YCL069W, strain vba3, active compounds read low 0.992 | locus YCR088W, strain abp1, active compounds read low 0.998 | locus YDL005C, strain med2, active compounds read low 1 | locus YDL035C, strain GPR1, active compounds read low 0.951 | locus YDL040C, strain nat1, active compounds read low 1 | locus YDL074C, strain BRE1, active compounds read low 0.974 | locus YDL101C, strain DUN1, active compounds read low 0.982 | locus YDL134C, strain PPH21, active compounds read low 0.965 | locus YDL185W, strain tfp1, active compounds read low 0.945 | locus YDL192W, strain arf1, active compounds read low 0.965 | locus YDR001C, strain nth1, active compounds read low 0.974 | locus YDR069C, strain doa4, active compounds read low 1.01 | locus YDR101C, strain arx1, active compounds read low 0.983 | locus YDR137W, strain rgp1, active compounds read low 0.966 | locus YDR150W, strain NUM1, active compounds read low 0.983 | locus YDR159W, strain sac3, active compounds read low 0.986 | locus YDR162C, strain NBP2, active compounds read low 0.94 | locus YDR195W, strain ref2 1 | locus YDR297W, strain sur2, active compounds read low 0.991 | locus YDR318W, strain mcm21, active compounds read low 0.979 | locus YDR334W, strain swr1, active compounds read low 0.979 | locus YDR335W, strain msn5, active compounds read low 0.989 | locus YDR363W, strain ESC2, active compounds read low 0.976 | locus YDR388W, active compounds read low 0.979 | locus YDR392W, strain spt3, active compounds read low 0.952 | locus YDR502C, strain sam2, active compounds read low 0.984 | locus YEL003W, strain gim4, active compounds read low 0.986 | locus YEL037C, strain rad23, active compounds read low 0.993 | locus YEL061C, strain CIN8 (second series), active compounds read low 0.975 | locus YEL061C, strain CIN8, active compounds read low 0.982 | locus YER002W, strain NOP16, active compounds read low 0.995 | locus YER015W, strain faa2, active compounds read low 1.01 | locus YER016W, strain bim1, active compounds read low 0.986 | locus YER110C, active compounds read low 0.964 | locus YER111C, strain swi4, active compounds read low 0.973 | locus YER155C, strain BEM2 (second series), active compounds read low 1.04 | locus YER155C, strain BEM2, active compounds read low 0.99 | locus YER167W, strain BCK2, active compounds read low 0.989 | locus YFR010W, strain ubp6, active compounds read low 0.985 | locus YGL078C, strain dbp3, active compounds read low 0.981 | locus YGL086W, strain mad1, active compounds read low 0.98 | locus YGL167C, strain pmr1, active compounds read low 0.991 | locus YGL173C, strain kem1, active compounds read low 0.993 | locus YGL227W, strain vid30, active compounds read low 0.987 | locus YGL240W, strain doc1, active compounds read low 1.02 | locus YGL248W, strain PDE1, active compounds read low 0.991 | locus YGL253W, strain hxk2, active compounds read low 0.978 | locus YGR078C, strain PAC10, active compounds read low 0.988 | locus YGR135W, strain pre9, active compounds read low 1 | locus YGR229C, strain SMI1, active compounds read low 0.971 | locus YGR252W, strain gcn5, active compounds read low 0.989 | locus YHR013C, strain ard1, active compounds read low 0.967 | locus YHR027C, strain rpn1, active compounds read low 1.01 | locus YHR030C, strain SLT2, active compounds read low 0.992 and 0.979 | locus YHR079C, strain IRE1 (second series), active compounds read low 0.989 | locus YHR079C, strain IRE1, active compounds read low 0.974 | locus YHR094C, strain hxt1, active compounds read low 0.969 | locus YHR129C, strain ARP1, active compounds read low 0.988 | locus YHR142W, strain chs7, active compounds read low 0.982 | locus YHR200W, strain rpn10, active compounds read low 0.967 | locus YIL066C, strain RNR3, active compounds read low 0.975 | locus YIL073C, strain SPO22, active compounds read low 0.981 | locus YIL125W, strain kgd1, active compounds read low 0.969 | locus YIR030C, strain dcg1, active compounds read low 0.978 | locus YJL092W, strain hpr5, active compounds read low 0.988 | locus YJL095W, strain BCK1 (second series), active compounds read low 0.998 | locus YJL095W, strain BCK1, active compounds read low 1.02 and 0.977 | locus YJL115W, strain asf1, active compounds read low 0.962 | locus YJL129C, strain trk1, active compounds read low 0.983 | locus YJL134W, strain LCB3, active compounds read low 0.976 | locus YJL154C, strain vps35, active compounds read low 0.992 | locus YJL164C, strain tpk1, active compounds read low 0.966 | locus YJL166W, strain qcr8, active compounds read low 1.01 | locus YJL168C, strain set2, active compounds read low 0.981 | locus YJL187C, strain SWE1 (second series), active compounds read low 0.987 | locus YJR043C, strain POL32, active compounds read low 0.965 | locus YJR066W, strain TOR1, active compounds read low 0.965 | locus YJR075W, strain HOC1, active compounds read low 0.997 | locus YKL009W, strain mrt4, active compounds read low 1.03 | locus YKL068W, active compounds read low 0.971 | locus YKL085W, strain MDH1 (second series), active compounds read low 0.982 | locus YKL085W, strain MDH1, active compounds read low 0.982 | locus YKL160W, strain elf1, active compounds read low 1 | locus YKR001C, strain vps1, active compounds read low 0.97 | locus YKR026C, strain gcn3, active compounds read low 0.989 | locus YKR091W, strain srl3, active compounds read low 0.97 | locus YLL001W, strain dnm1, active compounds read low 1.02 | locus YLL026W, active compounds read low 1 | locus YLL041C, strain sdh2, active compounds read low 1.01 | locus YLR027C, strain aat2, active compounds read low 0.993 | locus YLR039C, strain RIC1, active compounds read low 0.974 | locus YLR058C, strain SHM2, active compounds read low 0.978 | locus YLR102C, strain apc9, active compounds read low 0.982 | locus YLR113W, strain HOG1, active compounds read low 0.978 | locus YLR221C, strain rsa3, active compounds read low 1.01 | locus YLR258W, strain gsy2, active compounds read low 0.986 | locus YLR262C, strain YPT6 (second series), active compounds read low 0.991 | locus YLR262C, strain YPT6, active compounds read low 0.911 | locus YLR268W, strain sec22, active compounds read low 0.969 | locus YLR320W, strain mms22, active compounds read low 0.985 | locus YLR330W, strain CHS5, active compounds read low 0.985 | locus YLR342W, strain FKS1 (second series), active compounds read low 0.995 | locus YLR342W, strain FKS1, active compounds read low 1.02 | locus YLR357W, strain rsc2, active compounds read low 0.949 | locus YLR370C, strain arc18, active compounds read low 1.01 | locus YLR371W, strain rom2, active compounds read low 0.959 | locus YLR384C, strain iki3, active compounds read low 1 | locus YLR418C, strain cdc73, active compounds read low 1.01 | locus YML016C, strain PPZ1, active compounds read low 0.986 | locus YML032C, strain rad52, active compounds read low 0.97 | locus YML120C, strain ndi1, active compounds read low 1 | locus YML124C, strain tub3, active compounds read low 0.986 | locus YMR058W, strain fet3, active compounds read low 0.973 | locus YMR078C, strain ctf18, active compounds read low 0.964 | locus YMR125W, strain sto1, active compounds read low 0.975 | locus YMR129W, active compounds read low 0.985 | locus YMR205C, strain PFK2, active compounds read low 1 | locus YMR223W, strain ubp8, active compounds read low 1 | locus YMR231W, strain pep5, active compounds read low 0.999 | locus YMR263W, strain SAP30, active compounds read low 0.99 | locus YMR307W, strain GAS1, active compounds read low 0.942 | locus YNL067W, strain RPL9B, active compounds read low 0.992 | locus YNL071W, strain lat1, active compounds read low 1 | locus YNL128W, strain TEP1, active compounds read low 0.97 | locus YNL153C, strain GIM3, active compounds read low 0.995 | locus YNL175C, strain NOP13, active compounds read low 0.988 | locus YNL183C, strain NPR1, active compounds read low 0.925 | locus YNL197C, strain WHI3, active compounds read low 0.95 | locus YNL209W, strain ssb2, active compounds read low 0.983 | locus YNL224C, strain SQS1, active compounds read low 0.996 | locus YNL233W, strain BNI4, active compounds read low 1 | locus YNL248C, strain rpa49, active compounds read low 0.921 | locus YNL250W, strain rad50, active compounds read low 0.961 | locus YNL271C, strain bni1, active compounds read low 0.979 | locus YNL298W, strain CLA4, active compounds read low 0.972 | locus YNL307C, strain MCK1, active compounds read low 0.979 | locus YNL322C, strain KRE1 (second series), active compounds read low 1.01 | locus YNL322C, strain KRE1, active compounds read low 0.995 | locus YNR049C, strain mso1, active compounds read low 0.986 | locus YNR052C, strain pop2, active compounds read low 0.974 | locus YOL012C, strain htz1 1.03 | locus YOL147C, strain pex11, active compounds read low 0.991 | locus YOR001W, strain rrp6, active compounds read low 1.02 | locus YOR061W, strain CKA2, active compounds read low 0.962 | locus YOR069W, strain VPS5, active compounds read low 0.984 | locus YOR070C, strain gyp1, active compounds read low 0.992 | locus YOR080W, strain dia2, active compounds read low 1.01 | locus YOR083W, strain WHI5 (second series), active compounds read low 0.975 | locus YOR083W, strain WHI5, active compounds read low 1.03 | locus YOR106W, strain vam3, active compounds read low 1.02 | locus YOR136W, strain idh2, active compounds read low 0.973 | locus YOR144C, strain elg1, active compounds read low 0.984 | locus YOR184W, strain ser1, active compounds read low 0.965 | locus YOR231W, strain MKK1, active compounds read low 0.981 | locus YOR265W, strain rbl2, active compounds read low 1 | locus YOR270C, strain vph1, active compounds read low 0.968 | locus YOR290C, strain snf2, active compounds read low 0.982 | locus YOR316C, strain cot1, active compounds read low 0.948 | locus YPL051W, strain arl3, active compounds read low 1.02 | locus YPL055C, strain LGE1, active compounds read low 0.988 | locus YPL078C, strain atp4, active compounds read low 1.01 | locus YPL106C, strain sse1, active compounds read low 0.984 | locus YPL240C, strain hsp82, active compounds read low 1 | locus YPL241C, strain CIN2, active compounds read low 0.999 | locus YPL256C, strain CLN2, active compounds read low 0.965 | locus YPR119W, strain clb2, active compounds read low 0.977 | locus YPR141C, strain kar3, active compounds read low 0.956 | locus YPR163C, strain tif3, active compounds read low 0.975 | locus YPR167C, strain met16, active compounds read low 0.985 | strain wtn01, active compounds read low 0.996
